# Measured values taken from PubChem BioAssay (NCI).
# The panel holds about 83,000 compounds, 20% with a hit somewhere; the sample as a whole holds those more often.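 Cell lines were cultured in 96-well plates, exposed to a single compound concentration, and assessed for percent growth 48 hours later.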 Unmarked numbers belong to inactive results. Calls of active or inactive are those of the source. The calls were made as follows: active = growth percent below 10; inactive = the rest.
# Test system: HL-60(TB) leukemia
# Experiment: NCI-60 one-dose screen, 48 h (100 = growth as untreated, 0 = no growth, -100 = all killed)
# Settings: 10 µM unless noted
row,SMILES,growth
1,Nc1nnc(CS(=O)(=O)c2ccccc2)s1,105%
2,CCOP(=O)(OCC)O[C@H]1CC[C@]2(C)[C@H]3CC[C@@H]4[C@@H]([C@](C)(O)CCC=C(C)C)CC[C@@]4(C)[C@]3(C)CC[C@H]2C1(C)C,0.463% (active)
3,CC[C@@]12CC(C(=O)OC)=C3Nc4cc5c(cc4[C@@]34CCN(C[C@H]3O[C@H]31)[C@@H]24)[C@@H]1[C@H](O5)[C@@H](O)[C@@]2(CC)CC(C(=O)OC)=C3Nc4cc(O)ccc4[C@@]34CCN1[C@@H]24,-39.1% (active)
4,O=C1NC(=NC2CCCCCC2)N/C1=C\c1ccc2ncoc2c1,30.1%
5,Nc1nc(-c2ccccc2)c(N=Nc2ccc(Cl)cc2[N+](=O)[O-])s1,83.8%
6,CC(C)C(C(=O)O)n1c(O)c(/C=C2/C=c3cc4c(cc3=NC2=O)OCO4)sc1=S (centres undefined),105%
7,O=C(Cn1nc(-c2ccccc2)ccc1=O)NN1C(=O)c2ccccc2C1=O,101%
8,CN1CCc2c(sc3ncnc(N/N=C/c4ccc(Cl)cc4Cl)c23)C1,-49.9% (active)
9,Clc1ccc2c(NCCNC34CC5CC(CC(C5)C3)C4)ccnc2c1,-53.1% (active)
10,COc1ccc(NC(=O)Cn2c(/C=C/c3cccc(Br)c3)nc3ccccc3c2=O)cc1,92.9%
11,COc1c(F)ccc(C(=O)Nc2ccc3nc(NC(=O)C4CCCN(S(=O)(=O)c5cccc(Cl)c5)C4)sc3c2)c1F (centres undefined),76.8%
12,CCOC(=O)C1=C(N)N(c2ccccc2)C2=C(C(=O)CC(C)(C)C2)C1c1cccc(Cl)c1Cl (centres undefined),46.2%
13,O=C(N=Nc1c(O)[nH]c2ccc(Br)cc12)c1ccc2nc(-c3ccccc3)[nH]c2c1,30.9%
14,CCOC(=O)C1=C(N)N(c2ccccc2)C2=C(C(=O)CC(C)(C)C2)C1c1ccc(N2CCOCC2)cc1 (centres undefined),101%
15,CO[C@@H]1CSS[C@H]1Cn1nc(-c2ccc(Oc3ccccc3)cc2)c2c(N)ncnc21,25.8%
16,Cc1cc(C(NC(=O)C2CC3(CC(Nc4cccc5c4C(=O)N(C4CCC(=O)NC4=O)C5=O)C3)C2)c2ccc3c(c2)OC(F)(F)O3)c(O)c2ncccc12 (centres undefined),-16.4% (active)
17,O=C(Nc1cccc(C(F)(F)F)c1)c1cncc(C#Cc2cnc3ccc(N4CCOCC4)nn23)c1,-33% (active)

row,SMILES,growth
1,O=C(c1ccc(F)cc1)C(c1c[nH]c2ccccc12)c1c[nH]c2ccccc12,41.8%
2,CN1C(=O)N(C)C2SC(N/N=C/c3ccccc3)=NC21 (centres undefined),8.73% (active)
3,CCCCCCCCCCCCCCCCCCCC(=O)NCCc1c[nH]c2ccc(O)cc12,52.8%
4,CN(CCF)c1ccc(/C=C/C(=O)c2ccc(N)cc2O)cc1,58%
5,O=c1cc(-c2ccccc2)oc2cc(OCCCNCc3ccccc3)cc(O)c12,-46.3% (active)
6,COc1ccc(NC(=O)Nc2nc3ccc([N+](=O)[O-])cc3s2)cc1,2.05% (active)
7,C=C1CCC2C3(C)COC(c4ccco4)OC3CCC2(C)C1CC(Sc1ccccc1)C1=CCOC1=O (centres undefined),-21.6% (active)
8,O=C(O)c1ccc(-c2ccc(/C=N/NC(=O)c3[nH]c4ccc(Br)cc4c3-c3ccccc3)s2)cc1,-5.49% (active)
9,O=C(CSc1nnc(-c2ccc3nc(-c4ccc(Cl)cc4)[nH]c3c2)o1)Nc1ccc(Cl)cc1,-20.9% (active)
10,OC(c1ccccc1)(c1ccccc1)C1CCN(c2ccc3nnc(Cl)n3n2)CC1,-33.6% (active)
11,CC1=C(C(=O)Nc2ccccc2)C(c2cccc(Cl)c2Cl)n2c(nc3ccccc32)N1 (centres undefined),9.78% (active)
12,Cc1cn(-c2cc(NC(=O)c3ccc(C)c(-n4cc(-c5cnc6cccnn56)nn4)c3)cc(C(F)(F)F)c2)cn1,24.9%
13,CN(C)c1nc(NCCNS(=O)(=O)c2ccc(C(=O)/C=C/c3ccc(F)cc3)cc2)nc(N2CCOCC2)n1,-20.3% (active)
14,O=C(Nc1ccc(OCc2ccc(F)cc2)cc1)Nc1ccc(Cl)c(C(F)(F)F)c1,-3.24% (active)
15,CC(=O)Nc1ccc(-c2cn(-c3cccc(C(=O)Nc4ccc(F)c(C(F)(F)F)c4)c3)nn2)cn1,62.8%
16,COc1ccc(N=Nc2c(N)nn3c(N)c(C#N)c(-c4ccc(C)cc4)nc23)cc1,52.1%
17,O=S(=O)(c1nc(-c2ccc(Br)cc2)oc1-c1ccc(Cl)cc1)N1CCCC(O)C1 (centres undefined),31.4%
